According to PubChem BioAssay AID926 (National Center for Advancing Translational Sciences (NCATS), 2007):
Several values for one entry are separate records, joined by “and”; a condition that tells them apart may be missing. Equal entries are not always repeated. The campaign covered roughly 73,000 compounds. About 350 (0.48%) were called active. About 17% were inconclusive and are not listed. Calls come from the whole dose curve; as a rule, active = well fitted activation curve with a large enough effect in the main read-out, with a control signal flat (not every such curve was filed as active); inconclusive = small, poorly fitted or top-dose-only effect, or a change in a side signal; inactive = no such curve, though single readings can be large or run the other way; reference of the percent scale not stated here. The sample as a whole holds a higher share of actives than the screen did. Some compounds were tested as several samples or in several runs, with calls that do not always agree.

How the values were obtained:
[1] = qHTS Assay for Agonists of the Thyroid Stimulating Hormone Receptor; settings: HEK293-CNG-TSHR cells, membrane potential dye, cAMP; measured here: parental cells max response
Description: (§1) NIH Chemical Genomics Center [NCGC]
(§2) NIH Molecular Libraries Screening Centers Network [MLSCN]
(§3) PI Name: Dr. Marvin Gershengorn, NIH
(§4) Thyroid Stimulating Hormone Receptor
(§5) TSH is an alpha/beta heterodimeric glycoprotein hormone secreted from the anterior pituitary gland which belongs to the glycoprotein hormone family. The actions of TSH are mediated by a seven-transmembrane receptor, which upon TSH binding couples preferentially to the G-alpha (s) protein (Gs), resulting in activation of adenylate cyclase and increase in cyclic adenosine 3', 5' monophosphate (cAMP). The TSH receptor (THSR) is mainly expressed in thyroid follicular cells and regulates their growth and function. Recombinant TSH is used to activate TSHR in patients with thyroid cancer receiving thyroid hormone suppression therapy and to screen for residual tumor after surgery, but it is expensive and must be administered intramuscularly. An orally active small molecule TSHR agonist would serve as an invaluable research tool for studying TSHR pharmacology and physiology, and would have multiple advantages in therapeutic settings. However, no selective small molecule agonist of the TSH receptor exists, and no small molecule screen for TSHR agonists has ever been reported.
(§6) This cell based assay utilized a cyclic nucleotide gated ion channel (CNG) as a biosensor for cAMP induction by potential TSHR agonists.
(§7) HEK 293 cells stably expressing the TSHR as well as a modified CNG were purchased from BD biosciences. Stimulation of cAMP production causes the CNG to open and subsequent membrane depolarization to occur. A fluorescent membrane potential dye (BD biosciences) was utilized to detect cAMP stimulation in TSHR cells.
(§8) The cells were maintained in DMEM medium (Invitrogen) containing 10 % FBS (Hyclone), 100 units/ml Penicillin, 100 ug/ml Streptomycin (Invitrogen), and 250 ug/ml Geneticin (Invitrogen) and 1 ug/ml Puromycin (Invitrogen) at 37C in 5% CO2. HEK 293 cells expressing CNG but without TSHR (parental cells) were used in concert to control for compounds signaling through endogenous receptors and targets of HEK 293 cells.
(§9) NCGC Assay Protocol Summary:
(§10) High Throughput Screening. Freshly passaged cells (TSHR or parental) were dispensed into 1536-well assay plates at 4 ul/well in DMEM containing phenol red (Invitrogen), 10% FCS (Hyclone), and 100 units/ml Penicillin, 100 ug/ml Streptomycin (Invitrogen) and incubated at 37 C with 5% CO2 for 20 to 36 hrs before the robotic screening. The screen was initiated by addition of 4 ul/well membrane potential dye containing 100 uM RO 20-1724 (Sigma Aldrich), followed by 60 min incubation at room temperature to allow for dye equilibration across the cell membrane. 23 nl/well compound or control was then added to the assay plates, which were incubated for additional 30 min before reading a Envision fluorescence plate reader (Perkin Elmer) in bottom-read mode for fluorescence intensity (emission at 590 nm).
(§11) Keywords: Thyroid-stimulating hormone TSH, TSHR, TSHR agonist, quantitative high throughput screening, qHTS, HTS, probe identification, CNG, cAMP, cyclic nucleotide gated ion channel PubChem

[2] = target: Thyrotropin receptor (Homo sapiens) (UniProt P16473); test: as above; settings: HEK293-CNG-TSHR cells (CNG channel as cAMP sensor), membrane potential dye, cAMP; series mostly up to 57.1 µM
Description: as §1, §2, §3, §4, §5, §6, §7, §8, §9, §10, §11
Potency is the fitted concentration of half-maximal effect.

Sequence of Thyrotropin receptor (Homo sapiens) (P16473 whole entry, looked up): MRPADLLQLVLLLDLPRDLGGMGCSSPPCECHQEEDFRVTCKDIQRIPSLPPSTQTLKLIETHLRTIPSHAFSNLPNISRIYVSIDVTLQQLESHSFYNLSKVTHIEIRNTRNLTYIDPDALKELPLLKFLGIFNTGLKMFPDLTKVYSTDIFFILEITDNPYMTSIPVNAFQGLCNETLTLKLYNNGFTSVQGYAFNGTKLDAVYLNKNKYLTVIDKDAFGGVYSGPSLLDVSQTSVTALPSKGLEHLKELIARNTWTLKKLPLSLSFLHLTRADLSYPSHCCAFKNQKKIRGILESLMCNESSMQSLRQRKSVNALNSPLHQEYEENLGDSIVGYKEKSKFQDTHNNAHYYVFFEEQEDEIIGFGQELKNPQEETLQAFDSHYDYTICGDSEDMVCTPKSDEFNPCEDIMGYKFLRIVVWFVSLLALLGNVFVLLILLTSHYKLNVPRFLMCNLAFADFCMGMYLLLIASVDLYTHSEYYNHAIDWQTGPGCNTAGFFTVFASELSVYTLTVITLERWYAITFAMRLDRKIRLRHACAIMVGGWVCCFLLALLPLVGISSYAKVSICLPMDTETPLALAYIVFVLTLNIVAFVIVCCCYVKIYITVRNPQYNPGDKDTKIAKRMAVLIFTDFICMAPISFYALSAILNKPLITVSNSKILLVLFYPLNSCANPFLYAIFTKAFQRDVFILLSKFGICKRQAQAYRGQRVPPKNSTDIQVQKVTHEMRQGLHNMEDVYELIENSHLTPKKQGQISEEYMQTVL

SMILES	activation [1]	Potency [2]
C[C@]12CC[C@H](O)C[C@@H]1CC[C@H]1[C@H]2CC[C@]2(C)C(=O)CC[C@@H]12	-0.6% and 8.47% and 0.887%	inactive
Clc1ccc([C@@H]2C[C@H]3CC[C@@H]2N3)cn1	5.78%	inactive
CN=C(NC#N)NCCSCc1nc[nH]c1C	6.37% and -0.29%	inactive
CCOC(=O)C1=C(C)OC(N)=C(C(=O)OC)C12C(=O)Nc1ccc(Br)cc12 (centres undefined)	2.68%	inactive
Clc1cccc(Cl)c1Cl	22.7%	inactive
CNCC[C@H](Oc1ccc(C(F)(F)F)cc1)c1ccccc1		inactive and 126 nM (active)
C/C(=C\C=C/[C@@H](C)C(=O)O)[C@H]1CN[C@H](C(=O)O)[C@@H]1CC(=O)O	10.5%	inactive
CN1[C@H]2CC(OC(=O)[C@@H](CO)c3ccccc3)C[C@H]1[C@H]1O[C@H]12 (some centres undefined)	8.99%	inactive
CCOC(=O)CC1=C(C(=O)OCC)C2(C(=O)N1)C(C(=O)OC)=C(N)Oc1ccccc12 (centres undefined)	2.69%	inactive
C=CCN1C(=O)C2(C(C(=O)OCC)=C(N)Oc3c2c(=O)oc2ccccc32)c2ccccc21 (centres undefined)	-2.59%	1000 nM (active)
